Assay outcomes: PubChem, several laboratories
The list is not random: actives were taken first. Their share in the collection is about 32%.
CYP2C9 inhib = inhibitors of human CYP2C9. AID 777. inhibition, % at 5 µM. actives 20% (n = 96,000). CYP2C9 Supersomes, luciferin-H conversion, luminescence;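 active means blocking of liver enzyme CYP2C9 beyond about 50% at 5 µM, limit read from the data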
Target sequence (P11712 whole entry, looked up): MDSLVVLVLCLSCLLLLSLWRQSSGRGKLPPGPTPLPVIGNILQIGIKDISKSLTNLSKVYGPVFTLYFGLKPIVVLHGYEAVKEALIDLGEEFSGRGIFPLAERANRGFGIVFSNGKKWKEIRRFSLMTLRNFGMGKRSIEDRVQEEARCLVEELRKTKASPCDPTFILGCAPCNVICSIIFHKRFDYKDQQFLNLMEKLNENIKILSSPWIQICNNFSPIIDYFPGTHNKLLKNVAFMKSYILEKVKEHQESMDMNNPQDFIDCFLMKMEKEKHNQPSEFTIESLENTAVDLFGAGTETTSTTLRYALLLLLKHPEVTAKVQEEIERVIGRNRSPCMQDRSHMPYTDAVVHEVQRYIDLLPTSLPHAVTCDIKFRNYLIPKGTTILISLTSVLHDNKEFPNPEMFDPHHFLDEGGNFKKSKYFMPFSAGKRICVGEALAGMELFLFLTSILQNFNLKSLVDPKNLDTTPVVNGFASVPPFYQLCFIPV
PostGolgi ctrl = inhibits growth of the yeast control strain | efflux-deficient yeast background strain, growth absorbance A615, 16 h | inhibition, % at 10 µM | actives 5% (n = 98,000) | AID 738
CYP2C19 inhib = blocks human cytochrome P450 2C19. P33261. AID 778. CYP2C19 Supersomes, luciferin-H EGE luminescence, 30 min. inhibition, % at 5 µM. actives 21% (n = 96,000);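 active means CYP2C19 inhibition above a set limit at 5 µM in the primary screen, cut at about 50% in these data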
CYP2C9 activ = CYP2C9 (human) activation; P11712; actives 1.4% (n = 96,000); activation factor at 5 µM; recombinant CYP2C9, luciferin-H conversion, luminescence; stronger effect = higher value; factor 1 = untreated enzyme, 0 = blocked; AID 1024;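 active means activation factor of 2 or more for CYP2C9 at a 5 µM dose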
CYP2C19 act = cytochrome P450 2C19 (human) activation | recombinant CYP2C19, luciferin-H EGE luminescence; stronger effect = higher value; 0 = fully inhibited enzyme, 1 = untreated enzyme | activation factor at 5 µM | 96,000 tested, under 10 active;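 active means activation factor of at least 2 at 5 µM in the primary screen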
PostGolgi yeast = growth inhibition of a yeast mutant, post-Golgi transport screen; post-Golgi transport phenotypic cell assay; inhibition, % at 10 µM; actives 0.9% (n = 98,000);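 further: yeast cells grown in 1536-well plates; yeast grown about 18 h at 30C before absorbance read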
Of the large screens only hits and unclear results are named; the others gave an inactive call. Unless noted, no stated cut-off is given here; in the data, active means inhibition above about 30%; inactive means the rest.

CCOC(=O)Cn1nc(-c2ccccc2)c2ccccc2c1=O	none
Cc1cc(NC(=O)CSc2c(C)[nH]c3ccccc23)no1	PostGolgi ctrl 30.2, CYP2C19 inhib 65.7
O=CNCC(=O)NC1CCCCCC1	none
Cc1ccc(OCCCC(=O)Nc2nncs2)cc1	CYP2C9 inhib 74.3, CYP2C19 inhib 88.2
CCn1c(SCC(=O)NCCc2ccc(Cl)cc2)nnc1-c1cccs1	CYP2C9 inhib 80.6, CYP2C19 inhib 77.6
COc1ccc(C(=O)Nc2ccc(-c3ccc(C)o3)cc2)cc1S(=O)(=O)N1CCOCC1	none
Cc1ccc(-c2csc(NC(=O)C3CC=CCC3C(=O)O)c2C(=O)OC(C)C)cc1 (centres undefined)	none
COC(=O)CNc1nc(-c2ccccc2F)nc2ccccc12	none
O=C(COc1ccc(Cl)cc1Cl)OCn1nnc2ccccc2c1=O	none
COc1ccsc1C(=O)N1CCN(Cc2ccc3c(c2)OCO3)CC1	CYP2C19 inhib 85.2
CCN(Cc1ccccc1)Cc1cccc([N+](=O)[O-])c1	none
Cc1cccc(OCCNc2cc(N3CCOCC3)ccc2[N+](=O)[O-])c1	PostGolgi ctrl 66
O=C(O)CCCCCNC(=O)Nc1ccc2c(c1)OCCO2	none
CCCc1cc(=O)oc2cc(OCC(=O)OC)cc(OCC(=O)OC)c12	CYP2C9 inhib 61
CC1Oc2ccccc2N(CC(=O)c2cccc(Cl)c2)C1=O (centres undefined)	CYP2C9 inhib 92.8, CYP2C19 inhib 96.9
OC(Cn1cccn1)c1ccccc1 (centres undefined)	none
CCOC(=O)C1CCCCN1Cc1ccc(F)cc1 (centres undefined)	CYP2C19 inhib 66.2
OC1(c2ccc3ccccc3c2)CCN(Cc2ccccc2)C1 (centres undefined)	CYP2C19 inhib 80
O=C(O)c1ccc(Cl)c(S(=O)(=O)N2CCCCCC2)c1	none
Cn1cnc(S(=O)(=O)N2CCc3ccccc32)c1	none
Cc1ccc(SC/C(O)=C(\C#N)c2nc3ccccc3s2)cc1	CYP2C9 inhib 100, CYP2C19 inhib 54
CCc1nc2ccc(C)cc2c(C(=O)Oc2cccc3cccnc23)c1C	CYP2C9 inhib 51.1
Cc1cc(-c2ccccc2)nc(N(C)NC(=O)c2c(F)cccc2F)c1S(C)(=O)=O	CYP2C9 inhib 69.4, PostGolgi ctrl 30.3, CYP2C19 inhib 50.7
Cc1ccccc1N1C(=O)C2ON(c3ccccc3)C(c3cccnc3)C2C1=O (centres undefined)	CYP2C9 inhib 52, CYP2C19 inhib 75
CC1(C)CC(=O)C2=C(C1)OC(N)=C(C#N)C2c1ccc(OC(=O)N2CCOCC2)cc1 (centres undefined)	CYP2C9 inhib 60
CSCCC(/C(O)=C(\C#N)c1nc2ccccc2[nH]1)N1C(=O)c2ccccc2C1=O (centres undefined)	CYP2C9 inhib 95, CYP2C19 inhib 99
CCOc1ccc(N(CC)C(=O)COc2cc(=O)n(C)c3ccccc23)cc1	CYP2C9 inhib 69.9
CCOC(=O)c1c(C)c(C(=O)N2CCN(c3cccc(Cl)c3)CC2)c(C)n1C	CYP2C9 inhib 74, CYP2C19 inhib 67
COn1c(=O)c(-c2ccc(Cl)cc2)[n+]([O-])c2ccccc21	none
CCOc1cc(C(=O)Nc2ccccc2N2CCN(S(C)(=O)=O)CC2)cc(OCC)c1OCC	none
CC(C)CNc1cc(=O)n(C)c(=O)n1C	PostGolgi ctrl 48
CS(=O)(=O)N(CC(=O)Nc1cccnc1)c1ccc2c(c1)OCCO2	none
O=C(CN(Cc1ccc(F)cc1)C(=O)c1ccco1)NCc1ccc(F)cc1	CYP2C19 inhib 83.4
CC(=O)OCc1c(F)c(F)c(-n2nc(C)cc2C)c(F)c1F	none
CCOC(=O)c1c(C)oc2c1c1c(c3ccccc32)OCN(Cc2ccccn2)C1	CYP2C9 inhib 54.0
CCCCCc1nnc(NC(=O)Cc2cccs2)s1	none
O=C(CSc1nnc2scc(-c3ccccc3)n12)NCC1CCCO1 (centres undefined)	none
CC(=O)Nc1sc2c(c1C(c1ccc(F)cc1)N1CCOCC1)CCCC2 (centres undefined)	none
CCN(CC)c1nc2c(s1)C(=O)CC(C)(C)C2	none
CCn1c(=O)cc(SCC(=O)NCc2ccc(C)o2)c2ccccc21	CYP2C9 activ 2
CC(Sc1nc2ccccc2[nH]1)C(=O)Nc1ccc2c(c1)OCCO2 (centres undefined)	CYP2C9 inhib 63.8
C=CCn1c(SCC(=O)NCc2ccccc2)nnc1-c1ccccc1O	CYP2C9 inhib 74, CYP2C19 inhib 71
COc1ccc(N2CCN(C(=O)c3ccc(NS(=O)(=O)c4ccc(F)c(F)c4)cc3)CC2)cc1	CYP2C9 inhib 93
